Compound activity as filed in PubChem BioAssay.
PAFAH2 FP inh: inhibitors of human PAFAH2; Q99487; recombinant PAFAH2, FP-rhodamine activity probe, fluorescence polarization; inhibition, % at 3.39 µM; 0.99% of 340,000 active;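 active = inhibition above the mean over all tested compounds plus 3 SD, cut at about 30% in these data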;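 also: inhibitors block probe labeling of enzyme so polarization drops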
PP5 inh: inhibitors of human protein phosphatase 5 (PP5). 0.18% of 320,000 active. P53041. purified PP5c, OMFP substrate fluorescence. inhibition, % at 6.7 µM;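 active = inhibition above the campaign's mean inhibition across all tested compounds plus 3 SD, cut at about 9.5% in these data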
CTSL1 counter: cathepsin L1 inhibition, PFM18AAP counter-screen. recombinant F. hepatica cathepsin L1, Z-Leu-Arg-MCA fluorescence. inhibition, % at 5.96 µM. 0.49% of 300,000 active;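 active = inhibition above the mean of all tested compounds plus 3 SD, set per screening campaign, cut at about 17% in these data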
PAFAH1B3 inh: inhibitors of human PAFAH1B3 | Q15102 | recombinant PAFAH1B3, FP-rhodamine probe, fluorescence polarization | inhibition, % at 3.39 µM | 0.28% of 340,000 active;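 active = inhibition above the screen-wide average of all tested compounds plus 3 SD, cut at about 25% in these data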
PAFAH1B2 FP inh: blocks human PAF acetylhydrolase 1b catalytic subunit 2. recombinant PAFAH1B2, FP-rhodamine activity probe, fluorescence polarization. inhibition, % at 3.39 µM. 1.2% of 340,000 active;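 active = inhibition above the mean of all tested compounds plus 3 SD, cut at about 24% in these data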
pPAFAH FP inh: pPAFAH (human) enzyme inhibition. 1.5% of 330,000 active. inhibition, % at 3.39 µM. recombinant pPAFAH, FP-rhodamine probe fluorescence polarization. Q13093. AID 463082;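 active = inhibition above the mean inhibition across the screen plus 3 SD, cut at about 25% in these data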;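 also: inhibitors block binding of the rhodamine activity-based probe so polarization drops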
Target sequence (Q13093 whole entry, looked up): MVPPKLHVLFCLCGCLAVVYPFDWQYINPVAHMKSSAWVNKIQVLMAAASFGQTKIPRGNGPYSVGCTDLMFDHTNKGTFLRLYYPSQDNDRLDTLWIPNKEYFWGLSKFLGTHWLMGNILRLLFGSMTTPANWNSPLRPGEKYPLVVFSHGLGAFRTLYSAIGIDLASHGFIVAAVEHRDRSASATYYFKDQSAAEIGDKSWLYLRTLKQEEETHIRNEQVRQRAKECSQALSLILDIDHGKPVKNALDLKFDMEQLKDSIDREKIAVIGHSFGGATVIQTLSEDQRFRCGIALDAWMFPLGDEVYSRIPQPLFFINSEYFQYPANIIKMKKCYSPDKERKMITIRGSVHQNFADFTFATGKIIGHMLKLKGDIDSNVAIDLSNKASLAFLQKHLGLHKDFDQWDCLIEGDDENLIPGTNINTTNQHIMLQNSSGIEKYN
Hits are given with their value; n = inactive; x = not tested or not shown. Shown are actives, neighbours in structure and some others; about 3% of the full set was active somewhere.

SMILES	PAFAH2 FP inh	PP5 inh	CTSL1 counter	PAFAH1B3 inh	PAFAH1B2 FP inh	pPAFAH FP inh
Cn1c(=O)oc2cc(S(=O)(=O)NCCC(=O)NCCc3ccc(Cl)cc3)ccc21	n	n	n	n	32	n
O=C(CCn1nnc2ccccc21)Nc1nnc(COc2ccccc2F)s1	n	n	n	n	n	n
O=[N+]([O-])c1ccc(N=Nc2ccc(O)cc2O)cc1	n	n	n	n	n	n
CCCn1c(SCC(N)=O)nc2c(c1=O)C1(CCCC1)Cc1ccccc1-2	n	n	n	n	n	n
O=C1CC(SCCc2nc3ccccc3[nH]2)C(=O)N1c1ccc(Cl)cc1 (configuration not stated)	n	n	n	n	32	n
CN(C(=O)COC(=O)c1cc([N+](=O)[O-])ccc1N1CCCC1)C1CCS(=O)(=O)C1 (configuration not stated)	n	n	n	n	n	n
Cc1occc1C(=O)NNC(=S)NCc1ccccc1	n	n	17	n	n	n
O=C(COC(=O)c1cccc(S(=O)(=O)NCc2ccccc2)c1)NC1CC1	n	x	x	n	n	27
CC(C)=NOC(=O)c1ccc(-c2ccccc2)cc1	n	n	n	n	n	30
Cc1ccc(C)c(Cn2nnc3c(=O)[nH]c(C4CCN(S(=O)(=O)c5ccc(S(=O)(=O)N(C)C)cc5)CC4)nc32)c1	n	n	n	n	n	n
O=C(N/C=C/c1ccco1)NCc1ccccc1	n	n	n	n	n	n
CCOC(=O)N1CCC(N2Cc3cccc(C(=O)Nc4ccc(N(CC)CC)cc4C)c3C2=O)CC1	n	n	n	n	n	n
Cc1cc(NS(=O)(=O)c2ccc(NC(=O)C(C)Oc3ccc(Cl)cc3)cc2)no1 (configuration not stated)	n	n	n	n	30	n
COc1ccccc1CCNC(=O)CSc1nc(=O)[nH]c2c1CCC2	n	n	n	n	n	n
O=C(Nc1cccc2ccccc12)c1ccc([N+](=O)[O-])o1	n	n	n	n	n	n
O=S(=O)(O)c1cc(O)c2c(O)c(N=Nc3cc(Cl)ccc3O)c(S(=O)(=O)O)cc2c1	49	n	n	35	34	33
COc1ccc(-n2c(SCC(=O)Nc3ccccc3OC)nc(O)cc2=O)cc1	n	n	n	n	n	n
C[n+]1c(-c2ccccc2)cc2c(=Cc3ccc([N+](=O)[O-])cc3)c3ccccc3n21	81	x	x	39	n	x
COc1ccc2[nH]cc(CCNC(=O)COc3cc(C)cc4oc(=O)cc(C)c34)c2c1	n	n	n	n	25	n
NC(=O)CSc1nc2scc(-c3ccco3)c2c(=O)n1-c1ccccc1	n	n	28	n	n	28
Cc1cc(C)nc(Nc2ccc(N3CCOCC3)cc2)n1	n	n	n	n	n	n
Cc1ccccc1C(=O)N(C)Cc1ccccc1	n	n	17	n	n	n
O=C(N/N=C/c1cc([N+](=O)[O-])ccc1O)C12CC3CC(CC(C3)C1)C2	91	n	n	n	42	n
NS(=O)(=O)c1ccc(NC2(C(=O)O)CCCC2)cc1	n	n	n	n	n	n
COCCN(Cc1ccccc1)C(=O)C1CCN(C(=O)Nc2ccccc2)CC1	n	x	x	n	n	n
SMILES	PAFAH2 FP inh	PP5 inh	CTSL1 counter	PAFAH1B3 inh	PAFAH1B2 FP inh	pPAFAH FP inh
Oc1ccc(/C=N/NC(=S)N2CCOCC2)cc1	n	n	17	n	n	n
CC(C)c1ccc(C(=O)NNC(=O)c2ccncc2)cc1	n	n	n	n	n	n
O=C(CNC(=O)c1ccccc1)OCC(=O)N1c2ccccc2Sc2ccccc21	n	n	34.1	n	n	n
O=c1[nH]c(=O)c2[nH]c(=S)n(-c3ccccc3)c2[nH]1	n	x	x	n	n	x
COc1ccccc1CNC(=O)/C=C/c1ccc(S(=O)(=O)NCc2ccco2)cc1	n	n	n	n	n	25
Clc1ccc(OCc2nc(-c3ccncc3)no2)cc1	n	n	n	n	27	n
CC1(C)CC(NS(=O)(=O)c2ccc(F)cc2)CC(C)(C)N1	n	n	n	n	n	n
CCOc1ccc(C(=O)N/N=C(/C)C2C(=O)c3ccccc3C2=O)cc1	n	n	n	n	n	n
S=c1[nH]nc(-c2cc(-c3ccco3)[nH]n2)n1-c1ccccc1Cl	n	n	n	n	n	29
Oc1ccc(C[C@H]2CNC(=S)N2CC2CCCN2C[C@H](Cc2ccc(O)cc2)N2C[C@H](Cc3ccccc3)N(CC3CCCCC3)C2=S)cc1 (some centres not stated)	n	x	x	n	n	x
Cc1cc(C)n(C(=O)/C(C#N)=N/Nc2cc(Cl)cc(Cl)c2)n1	n	n	20.5	n	n	n
COC(=O)N/N=C/c1cc(N=Nc2ccccc2)ccc1O	n	n	n	n	n	n
CC(Oc1ccc(Br)cc1)C(=O)Nc1ccc(S(=O)(=O)Nc2nccs2)cc1 (configuration not stated)	n	n	n	n	28	n
COc1ccc(C(CNC(=O)COc2ccc(F)cc2Cl)N2CCOCC2)cc1 (configuration not stated)	n	x	x	n	n	x
C=CCn1c(SCC(=O)c2ccc(O)c(O)c2)nnc1-c1cccc(OC)c1	n	n	x	n	n	28
OC1COC(O)C(O)C1O (configuration not stated)	n	n	n	n	n	n
NS(=O)(=O)c1ccc(CCNC(=O)C2CC(=O)N(Cc3ccccc3Cl)C2)cc1 (configuration not stated)	n	n	x	n	n	n
OCC1OC(Oc2cccc3ccccc23)C(O)C(O)C1O (configuration not stated)	n	n	n	n	n	n
C=CCn1c(SCC(=O)c2ccc(O)c(O)c2)nnc1-c1ccc(C)cc1	n	n	x	n	n	28
CCCN1/C(=C2/SC(=S)N(CC)C2=O)C=Cc2ccccc21	n	n	30	n	n	n
O=C(CCCN1C(=O)C2CCCCN2C1=O)N1CCN(c2ccc([N+](=O)[O-])cc2)CC1 (configuration not stated)	n	n	20	n	n	n
COc1ccc(C(=O)C(O)C(c2ccc(C)cc2)N2CCOCC2)cc1OC (configuration not stated)	n	n	n	n	n	n
COc1cc(/C=N/Nc2nc3c(c(=O)n(C)c(=O)n3C)n2Cc2ccccc2)ccc1OC(=O)c1ccco1	n	n	n	n	n	34
Cc1c(C(=O)NNC(=S)Nc2ccc(S(N)(=O)=O)cc2)oc2ccccc12	n	n	n	n	n	28
O=C(O)CSc1cc(NS(=O)(=O)c2ccc(Br)cc2)c2ccccc2c1O	42	n	n	63	52	n
SMILES	PAFAH2 FP inh	PP5 inh	CTSL1 counter	PAFAH1B3 inh	PAFAH1B2 FP inh	pPAFAH FP inh
COc1ccccc1-c1ccc(Nc2ccc(C(=O)N3CCOCC3)cc2)nn1	n	n	18	n	n	n
CCOC(=O)c1cc(C#N)c(SCC(=O)Nc2ccc(C(C)=O)cc2)[nH]c1=O	n	n	n	n	n	n
COC(=O)C(NC(=O)CN1C(=O)c2ccccc2C1=O)c1ccc(O)c(OC)c1 (configuration not stated)	n	n	17	n	n	n
N/C(=N\OC(=O)CCC1CCCC1)c1ccc([N+](=O)[O-])cc1	n	n	n	n	29	n
O=C(COC(=O)C1CCN(S(=O)(=O)c2cccs2)CC1)Nc1ccc(F)cc1F	n	n	n	n	n	n
COc1ccccc1CNC(=O)c1n[nH]c2ccccc12	n	n	n	n	n	27.8
